Each structure is given as a SMILES string. Out of some 1,400 compounds screened, about 380 (27%) were called active. Some of the results follow. Values without a mark were called inactive.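 Rule for the calls: active = mean inhibition above 50% across duplicate retests at 10 µM; inactive = the rest.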

The nature of the assay: inhibition of NALP1/ASC/caspase-1 reporter signal in yeast, confirmation, NALP1 inhibitor project, S. cerevisiae, luminescence, single concentration (AID 488841).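 Note: plate controls were DMSO in galactose medium for no effect and cells in plain SD medium for full effect.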 Conditions: S. cerevisiae NALP1/ASC/Caspase-1 reporter, beta-gal luminescence; at 10 µM; hits give high values.
Regarding `CCN(CC)CCCOc1ccc(Cl)c(Cl)c1`, the inhibition (as a rule, the share of the control response that was lost under treatment) is 44.2%.

For the molecule `CCCCCOc1ccc(Br)cc1CSC(=N)N`, the inhibition is 57.2% (active).

Take `CCCCCCOc1ccc(OC(=O)c2ccncc2)cc1`: the inhibition was 24.9%.

Regarding `OC(COc1ccc2c(c1)CCC2)CN1CCN(c2ccccc2F)CC1` (configuration not stated), the inhibition was 73.8% (active).

For `CCN1CCN(C(=S)Nc2ccc(Cl)c(Cl)c2)CC1`, the inhibition is 37%.

Turning to `O=C(O)C1C2C=CC(C2)C1C(=O)NCc1ccc(Cl)c(Cl)c1` (configuration not stated), the inhibition was 33.5%.

Turning to `COc1ccccc1OCC(=O)NCCSCc1cccc(Cl)c1`, the inhibition was 59.4% (active).

`N/C(Cc1ccc(Cl)cc1Cl)=N\OC(=O)c1cccs1`: the inhibition is 51.2% (active).

With `Cc1cccc(/C(N)=N/OC(=O)c2ccc(Cl)cc2Cl)c1`, the inhibition was 21.6%.

In the case of `COC(=O)c1ccc(NC(=O)CN2C(=O)CNC2=O)cc1`, the inhibition is 32.5%.

On to `O=C(CSCc1cccc(Cl)c1)Nc1ccccc1-c1ccccc1`, for which the inhibition is 35%.

Regarding `CNc1ccc(/C=C/C(=O)c2ccc3c(c2)OCCO3)cc1[N+](=O)[O-]`, the inhibition is 52.8% (active).

On to `COc1ccc(CN2CCNC(=O)C2CC(=O)N(Cc2nccn2C)C(C)C)c(OC)c1` (configuration not stated), for which the inhibition was 14.8%.

Consider `Cc1ccc(C(=O)/C=C\C(=O)c2ccc(C)cc2)cc1`, for which the inhibition is 51.1% (active).

For the molecule `Nc1c2c(nc3sc4c(c13)CCCC4)CCCCCC2`, the inhibition was 32.1%.

Turning to `COc1ccc(S(=O)(=O)N(CC(=O)N2CCOCC2)Cc2ccccc2)cc1C`, the inhibition was 22.4%.

`O=C1S/C(=C\c2ccc(N3CCOCC3)o2)C(=O)N1c1ccccc1`: the inhibition is 45.5%.

Turning to `COc1ccc(NCc2ccc([N+](=O)[O-])s2)c(OC)c1`, the inhibition is 49.1%.

For `COc1ccc2oc(=Nc3ccccc3)c(-c3nc4ccccc4[nH]3)cc2c1`, the inhibition is 38%.

As for `CCOc1oc(-c2ccc(OC)cc2)nc1C(F)(F)F`, the inhibition is 24.1%.

Regarding `O=[N+]([O-])c1ccc2nc(-c3ccccn3)[nH]c2c1`, the inhibition is 47.6%.

As for `Nc1c(C(=O)NCc2ccc3c(c2)OCO3)nnn1-c1ccc(OC(F)(F)F)cc1`, the inhibition was 31.3%.

In the case of `O=[N+]([O-])c1cccc(CNc2ccc3c(c2)CCC3)c1`, the inhibition was 52.9% (active).

Turning to `CCN1/C(=C\c2ccc3ccccc3[n+]2CC)Sc2cc(C)ccc21`, the inhibition was 98.2% (active).

For `O=C(Nc1nc(-c2ccncc2)cs1)c1ccc(S(=O)(=O)N2CCOCC2)cc1`, the inhibition is 28.9%.

For `Cc1cc(C)c([C@@H]2C[C@H]3CN(C4CCCC4)C(=O)[C@]34CCCN24)c(-n2cccn2)c1`, the inhibition is 28.9%.

For `O=C(CSCc1cnn(-c2ccccc2)c1-n1cccc1)NCc1ccc2c(c1)OCO2`, the inhibition was 50% (active).

With `COC(=O)Nc1sc2nc(C)cc(C)c2c1-n1cccc1`, the inhibition was 54% (active).

On to `COc1cc(Cc2cnc(N)nc2N)cc(OC)c1OC`, for which the inhibition is 24.9%.

Take `CN1CCC(Oc2ccc(Sc3ccccc3)cc2)CC1`: the inhibition is 40.1%.

With `C=C(C(=O)c1ccccc1)C(C)C(=C)C(=O)c1ccccc1`, the inhibition was 59.5% (active).

Regarding `CCn1c(C)[n+](CC(O)COCC2CC=CCC2)c2ccccc21` (configuration not stated), the inhibition is 40%.

Turning to `CCCCCCCCCCCCCCCC[n+]1cccc2ccccc21`, the inhibition was 95% (active).

`COC(=O)c1cc(OC)c(OC)cc1NC(=S)N1CCN(c2ccccc2)CC1`: the inhibition was 30%.

With `O=C(CCSc1nc2cc(Cl)ccc2o1)N1CCOCC1`, the inhibition is 24.1%.

In the case of `C/C(=N\NC(=O)Cc1csc(N2CCOCC2)n1)c1ccccc1`, the inhibition is 24.6%.

Turning to `CN(C)Cc1ccccc1Sc1ccccc1Br`, the inhibition is 28.9%.

As for `COCCn1c(SCC(=O)NC(=O)NC(C)(C)C)nc2ccccc21`, the inhibition was 27.5%.

For the molecule `COc1ccc(N(CCC#N)S(=O)(=O)c2ccc(Cl)cc2)cc1`, the inhibition is 26.2%.

Turning to `O=C(Nc1ccc(-c2cn3ccccc3n2)cc1)c1ccco1`, the inhibition was 76.8% (active).

For `C=CCc1cc(Cl)ccc1OCCOCCNCCOC`, the inhibition is 41.8%.

Turning to `O=C(OCCN1CCCCC1)c1cc2ccccc2o1`, the inhibition was 22.6%.

In the case of `c1cc2c3c(cccc3c1)NC1(CCCCCC1)N2`, the inhibition was 13.9%.

In the case of `N#CC(C#N)=C1C=CC=CN1/C(=C\c1ccccc1Cl)C(=O)c1ccccc1`, the inhibition is 5.75%.

`CCOc1ccc(NC(=O)/C=C/c2ccccc2)c([N+](=O)[O-])c1`: the inhibition was 31.1%.

On to `COc1ccc(OCCCC(=O)NCCc2ccccc2)cc1`, for which the inhibition is 60.8% (active).

Consider `CC(C)(CN1CCN(Cc2ccccc2)CC1)NS(=O)(=O)c1ccc(Cl)cc1`, for which the inhibition is 42.2%.

With `CCCN(Cc1nc(-c2ccc(Cl)cc2)no1)CC1CCCO1` (configuration not stated), the inhibition was 53.1% (active).

`COc1cccc(C(=O)N2CCCC(c3nc(-c4cccs4)no3)C2)c1` (configuration not stated): the inhibition was 29.9%.

For `CN(C)CCCN(C(=O)CCOc1ccccc1)c1nc2c(F)cccc2s1`, the inhibition is 64.8% (active).

In the case of `FC(F)Oc1ccc(/C=N/c2c(-c3ccc(OC(F)F)cc3)nc3n2CCS3)cc1`, the inhibition is 31.2%.

For the molecule `Cc1ccc(OCCCCN2CCCCC2)c(Br)c1`, the inhibition is 41.6%.

Consider `COc1ccccc1OCC(=O)NCCSCc1ccccc1Cl`, for which the inhibition was 55.5% (active).

In the case of `O=C(Cc1cccs1)Nc1nc(-c2ccc(F)cc2F)cs1`, the inhibition was 71.6% (active).

As to `COC(=O)C1(C(C[N+](=O)[O-])c2ccc(C)cc2)C(=O)NCC1c1ccco1` (configuration not stated), the inhibition was 29.4%.

Consider `C=CCNc1oc(COc2ccc(C)cc2)nc1C#N`, for which the inhibition was 47.8%.

With `O=[N+]([O-])c1ccc(NC(=S)NCCc2ccc(F)cc2)cc1`, the inhibition is 85.5% (active).

Take `O=C(/C=C/Sc1ccccc1)c1ccc(Cl)cc1`: the inhibition was 38.4%.

As to `COc1ccc(CNC(=O)CCNS(=O)(=O)c2ccc(C)cc2)cc1`, the inhibition is 19.6%.

Turning to `c1cnc2c(c1)ccc1cccnc12`, the inhibition was 40.4%.

Take `CCCCC(CC(O)COCCC)c1n[nH]c(=S)n1-c1ccccc1` (configuration not stated): the inhibition was 44.8%.

Regarding `O=C(COc1ccc(CO)cc1Cl)Nc1ccc(F)cc1`, the inhibition was 25.6%.

Consider `C#CCN(C)CCCOc1ccc(Cl)cc1Cl`, for which the inhibition is 55.1% (active).

Consider `CCc1ccc(C(=O)NC(CC(C)C)C(=O)O)cc1` (configuration not stated), for which the inhibition is 24.6%.

With `CCOc1ccc(N2C(=O)CC(N)C2=O)cc1` (configuration not stated), the inhibition was 64.3% (active).

With `COc1ccc(C2=C/C(=C/c3cccnc3)C(=O)O2)cc1OC`, the inhibition was 40.3%.

As to `Cn1cccc1/C=N/N1CCN(Cc2ccc(Cl)cc2)CC1`, the inhibition was 31.7%.

As for `Brc1cccc(OCCCCN2CCCCC2)c1`, the inhibition is 29.7%.

As to `O=C(/C=C/c1ccccn1)c1ccc(Br)cc1O`, the inhibition is 67.5% (active).

As for `OC(CSc1c(Cl)cccc1Cl)CN1CCN(c2ccccc2F)CC1` (configuration not stated), the inhibition was 40.9%.

Take `O=C1C=CC(=O)N1c1ccc(OC(F)F)cc1`: the inhibition is 59.8% (active).

For `COc1cc(-c2nc(C(F)(F)F)c(OC)o2)cc(OC)c1OC`, the inhibition was 28.9%.

As to `Clc1ccc(OCCOCCN2CCc3ccccc3C2)c(Cl)c1`, the inhibition was 52.3% (active).

Regarding `Cc1cccc(/C(N)=N/OC(=O)c2cccc3ccccc23)c1`, the inhibition was 28.9%.

On to `O=C(Nc1ccc(Br)c(Cl)c1)C1CC1`, for which the inhibition was 56.2% (active).

For the molecule `COc1ccc2c(c1)NC(=O)CC(c1ccccc1)=N2`, the inhibition is 43.5%.

As for `CCN(c1ccccc1)S(=O)(=O)c1cc(NC(=O)Nc2ccccc2C#N)ccc1Cl`, the inhibition is 17.4%.

On to `Cc1cccc(C)c1NC(=O)C(Cl)C(=O)c1ccccc1` (configuration not stated), for which the inhibition is 12.7%.

For the molecule `COc1cccc(F)c1C(C[N+](=O)[O-])c1c(N)n(C)c(=O)n(C)c1=O` (configuration not stated), the inhibition was 89.5% (active).

For the molecule `CC(=O)/C=C/n1c(=S)oc2ccccc21`, the inhibition is 6.85%.

As to `COc1ccc2cnn(-c3ccc(C)cc3)c(=O)c2c1OC`, the inhibition was 36.9%.

On to `CN(C)CCCN(C(=O)c1ccc2c(c1)CCCC2)c1nc2ccc(F)cc2s1`, for which the inhibition is 64.8% (active).

As to `CCOc1nnc(C)c2c(C)n(-c3cccc(Cl)c3)nc12`, the inhibition is 25.5%.

In the case of `Clc1ccc(OCCN2CCCCC2)cc1Cl`, the inhibition is 39.4%.

Turning to `COc1ccc2cc(/C=N/O)c(Cl)nc2c1`, the inhibition was 46.1%.

On to `CC1=CC2=NC(=O)/C(=C\c3cccn3CCOc3cccc(C)c3)C(=N)N2O1`, for which the inhibition was 76.5% (active).

Regarding `Cc1cc(C)cc(NS(=O)(=O)c2ccc(NC(=O)C3CCCCC3C(=O)O)cc2)c1` (configuration not stated), the inhibition was 35.4%.

On to `O=C(/C=C/c1ccc(F)cc1)NCCc1ccc2c(c1)OCCO2`, for which the inhibition was 49.3%.

In the case of `O=S(=O)(CC12C3C4C5C1C2C(Br)(C43)C51OCCO1)c1ccccc1` (configuration not stated), the inhibition is 40%.

As for `COc1cc(C=O)ccc1Oc1nnnn1-c1ccccc1`, the inhibition was 35%.

With `COC1=C(N)C(=O)c2nc(-c3nc(C(=O)O)c(C)c(-c4ccc(OC)c(OC)c4O)c3N)ccc2C1=O`, the inhibition was 33.7%.

In the case of `Cn1c(N)c(C(=O)COC(=O)C2(c3ccc(Cl)cc3)CCCC2)c(=O)n(C)c1=O`, the inhibition is 28.2%.

As for `O=C1C2C3C=CC(C2C(=O)N1CCCO)C1C2C(=O)N(CCCO)C(=O)C2C31` (configuration not stated), the inhibition is 17.4%.

With `CC(C)NC(=O)/C(C#N)=C/c1cccc(NC(=O)c2ccccc2Cl)c1`, the inhibition was 41.1%.

Consider `O=C(COc1ccccc1Cl)NCCC1=CCCCC1`, for which the inhibition is 38.7%.

Regarding `CCN(C(=O)[C@@H]1CCCN1C(=O)c1cccs1)c1nc2cc(Cl)ccc2s1`, the inhibition was 46.8%.

In the case of `CN1CCc2cccc3c2[C@H]1Cc1ccc(O)c(O)c1-3`, the inhibition was 42.5%.

Turning to `Cc1ccc2cc3cc(C(=O)NCCCN4CCc5ccccc5C4)oc3nc2c1`, the inhibition is 30.9%.

Turning to `COc1cc2c(cc1NC(=S)Nc1ccccc1C)oc1ccccc12`, the inhibition was 26.9%.

On to `C/C(=N/N=C1\SCC(=O)N1c1ccccc1)c1ccc(C)cc1`, for which the inhibition was 28.1%.

Turning to `O=C(Cc1ccc(-n2c(=O)[nH]c3ccccc3c2=O)cc1)N1CCN(c2ccccc2)CC1`, the inhibition is 18.6%.

In the case of `CCOC(=O)c1c(C)c(C(=O)NCCCOC(C)C)c(C)n1C`, the inhibition was 26.2%.

The values are drawn from PubChem BioAssay AID488841 (Sanford-Burnham Center for Chemical Genomics, 2010).
